In PubChem BioAssay (Tox21):
A number with no mark means an inactive call. A call without a number means that no potency is given here. Activity calls are given as the source filed them. Calls come from the whole dose curve; as a rule, active = well fitted curve in the direction sought with a large enough effect in the repeat runs; inconclusive = weak or mixed curves; inactive = flat fitted curve, though single readings scatter.

assay: qHTS assay to test for compound auto fluorescence at 535 nm (green) in HepG2 cells (AID 720675); conditions: green autofluorescence 485/535 nm, 1 h; series mostly up to 91.3 µM
From the text: National Center for Advancing Translational Sciences [NCATS]
NIH Chemical Genomics Center [NCGC]
U.S. Environmental Protection Agency [EPA]
National Institutes of Environmental Health Sciences [NIEHS]
National Toxicology Program [NTP]
U.S. Food and Drug Administration [FDA]
Compound auto fluorescence often interferes with screening of the compound library against various biological targets and signaling pathways. Some of these compounds may have fluorophoric properties. Such properties may interfere with the assay outputs resulting in false positives and/or negatives. To decrease such complications and ensure the compound activities are relevant in terms of biological response, the Tox21 10K compound library was screened for auto fluorescence.
From the fluorophores used as reporter signals in our screening assays, the auto fluorescence equivalencies of compounds against three fluorophores have been evaluated: Triamterene, Fluorescein and Rose Bengal sodium for blue, green and red fluorescence, respectively. The fluorescence intensities were measured using Excitation/Emission wavelengths at 405/460nm, 485/535nm and 540/590nm for blue, green and red labels, respectively. This assay includes the green fluorescence data.
Tox21 Assay Protocol Summary:
2,000 HepG2 cells in 5 uL of culture medium (MEM containing 10% FBS) per well were dispensed into black wall/clear bottom 1536-well plates using a Multidrop Combi Dispenser (ThermoFisher Scientific, Waltham, MA). The assay plates were incubated overnight at 37 C to allow cell attachment to the well bottom, followed by the transfer of 23 nL compound or DMSO vehicle by a pintool work station (Kalypsys , San Diego, CA). After the assay plates were incubated for 1 hr at 37 C and 5% CO2, fluorescence intensities in the assay plates were measured by an Envision (PerkinElmer, Shelton, CT) plate reader using three labels for measuring blue, green and red fluorescence at […] 460, 535 and 590 nm respectively.

Structure (SMILES) | Potency | fluorescence, % of fluorescein control
CCCCCCCN | inactive | –
CC(CSC(=O)c1ccccc1)C(=O)N1C[C@@H](Sc2ccccc2)C[C@H]1C(=O)O (stereo not given in full) | inactive | –
NC(N)=NCCC[C@H](N)C(=O)O | inactive | –
OCCNCc1ccccc1 | inactive | –
O=CC1CC=CCC1 (stereo not given) | inactive | –
c1ccc(C(O[C@H]2CCCN(CCc3ccc4c(c3)OCO4)C2)c2ccccc2)cc1 | inactive | –
COC(C)(C)CCO | inactive | –
CN(C)C(=O)NC1(c2ccccc2)CCN(CC[C@@]2(c3ccc(F)c(F)c3)CN(C(=O)c3ccccc3)CCO2)CC1 | inactive | –
CC(C)(O)c1ccc(CNC(=O)c2cccnc2Oc2ccc(F)cc2)cc1 | inactive | –
CC(=O)[O][Al] | inactive | –
CC(COCCO)OCCO (stereo not given) | inactive | –
CC(=O)[O][Al][O]C(C)=O | inactive | –
ClCCOCCOCCCl | inactive | –
CC(C)Nc1ccc(NC(C)C)c2c1C(=O)c1ccccc1C2=O | inactive | –
O=C1OC(=O)C2C3C=CC(C3)C12 (stereo not given) | inactive | –
C[Si](C)(CCCN)O[Si](C)(C)CCCN | inactive | –
Nc1ccc(N)c2c1C(=O)c1ccccc1C2=O | inactive | –
Cc1oc(-c2ccccc2)nc1CCOc1cccc2c1ccn2CCC(=O)O | inactive | –
CCOC(=O)NCCOc1ccc(Oc2ccccc2)cc1 | inactive | –
CCCCCCCCCOS(=O)(=O)O | inactive | –

Structure (SMILES) | Potency | fluorescence, % of fluorescein control
C[N+](C)(C)CCOC(=O)CCC(=O)OCC[N+](C)(C)C | inactive | –
Cc1[nH]c(C)c(Cl)c(=O)c1Cl | inactive | –
CN1CCN(C(c2ccccc2)c2ccccc2)CC1 | – | -0.189% [at 18.6 µM]
Clc1ccc(Cn2c(CN3CCCC3)nc3ccccc32)cc1 | – | 0.097% [at 18.6 µM]
CN1CCC(N(Cc2cccs2)c2ccccc2)CC1 | inactive | –
C1CCCNCCC1 | inactive | –
CC(=O)NO | inactive | –
CCCCNc1ccc(C(=O)OCCOCCOCCOCCOCCOCCOCCOCCOCCOC)cc1 | – | -0.0335% [at 18.6 µM]
O=C(O)C(S)C(S)C(=O)O (stereo not given) | inactive | –
CCN(CC)CCNc1ccc(CNC=O)c2sc3ccc(OC)cc3c(=O)c12 | inactive | –
COc1ccc(S(=O)(=O)N2C(=O)[C@@](c3ccccc3OC)(N3C[C@H](O)C[C@H]3C(=O)N(C)C)c3cc(Cl)ccc32)c(OC)c1 | inactive | –
CC(=O)c1ccc2c(c1)N(CCCN1CCC(CCO)CC1)c1ccccc1S2 | – | 0.043% [at 18.6 µM]
CCOC(=O)Cc1cccc2ccccc12 | inactive | –
Clc1ccc2c(c1)CCc1cccnc1C2=C1CCNCC1 | inactive | –
O=C(O)c1ccco1 | inactive | –
CC(=O)c1cccc([N+](=O)[O-])c1 | inactive | –
CCCCOC(=O)CCCCCCCC(=O)OCCCC | inactive | –
O=C(OCCCCCCOC(=O)c1ccccc1)c1ccccc1 | inactive | –
CC(C)(CO)[N+](=O)[O-] | inactive | –
CCN(CC)CCOC(=O)C(Cc1cccc2ccccc12)CC1CCCO1 (stereo not given) | – | 0.0388% [at 18.6 µM]
